# Source: PubChem BioAssay AID504333 (National Center for Advancing Translational Sciences (NCATS), 2011)
# The whole screen tested about 360,000 compounds, of which about 16,000 (4.4%) were called active. Roughly 9% stayed inconclusive and do not appear here. Calls follow the shape of the dose curve; as a rule, active = well fitted inhibition curve with a large enough effect; inconclusive = small, poorly fitted or top-dose-only effect; inactive = no such curve, though single readings can be large or run the other way. Shown is part of a subset that was picked to be rich in actives.
# Biological target: Bromodomain adjacent to zinc finger domain protein 2B (Homo sapiens) (UniProt Q9UIF8)
# Assay: qHTS Assay for Inhibitors of BAZ2B; also: nearly all actives have a fitted effect of over 60% in size
# Settings: AlphaScreen BAZ2B-H3K14Ac peptide displacement; series mostly up to 114 µM; activity change, negative = inhibition: at the top concentration
# Summary of the method: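 In this displacement format the biotinylated H3(5-23) peptide acetylated at Lys14 serves as ligand at 50 nM, with BAZ2B at 50 nM in PBS pH 7.4 containing 0.01% Tween-20. Donor and acceptor beads are 10 ug/mL final.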
# % is scaled to controls: 0 for no effect and ±100 for the full control effect; potency is read from the fitted curve at half-maximal effect.
# Chain of Bromodomain adjacent to zinc finger domain protein 2B (Homo sapiens) (Q9UIF8 whole entry, looked up, the tested form may be a part): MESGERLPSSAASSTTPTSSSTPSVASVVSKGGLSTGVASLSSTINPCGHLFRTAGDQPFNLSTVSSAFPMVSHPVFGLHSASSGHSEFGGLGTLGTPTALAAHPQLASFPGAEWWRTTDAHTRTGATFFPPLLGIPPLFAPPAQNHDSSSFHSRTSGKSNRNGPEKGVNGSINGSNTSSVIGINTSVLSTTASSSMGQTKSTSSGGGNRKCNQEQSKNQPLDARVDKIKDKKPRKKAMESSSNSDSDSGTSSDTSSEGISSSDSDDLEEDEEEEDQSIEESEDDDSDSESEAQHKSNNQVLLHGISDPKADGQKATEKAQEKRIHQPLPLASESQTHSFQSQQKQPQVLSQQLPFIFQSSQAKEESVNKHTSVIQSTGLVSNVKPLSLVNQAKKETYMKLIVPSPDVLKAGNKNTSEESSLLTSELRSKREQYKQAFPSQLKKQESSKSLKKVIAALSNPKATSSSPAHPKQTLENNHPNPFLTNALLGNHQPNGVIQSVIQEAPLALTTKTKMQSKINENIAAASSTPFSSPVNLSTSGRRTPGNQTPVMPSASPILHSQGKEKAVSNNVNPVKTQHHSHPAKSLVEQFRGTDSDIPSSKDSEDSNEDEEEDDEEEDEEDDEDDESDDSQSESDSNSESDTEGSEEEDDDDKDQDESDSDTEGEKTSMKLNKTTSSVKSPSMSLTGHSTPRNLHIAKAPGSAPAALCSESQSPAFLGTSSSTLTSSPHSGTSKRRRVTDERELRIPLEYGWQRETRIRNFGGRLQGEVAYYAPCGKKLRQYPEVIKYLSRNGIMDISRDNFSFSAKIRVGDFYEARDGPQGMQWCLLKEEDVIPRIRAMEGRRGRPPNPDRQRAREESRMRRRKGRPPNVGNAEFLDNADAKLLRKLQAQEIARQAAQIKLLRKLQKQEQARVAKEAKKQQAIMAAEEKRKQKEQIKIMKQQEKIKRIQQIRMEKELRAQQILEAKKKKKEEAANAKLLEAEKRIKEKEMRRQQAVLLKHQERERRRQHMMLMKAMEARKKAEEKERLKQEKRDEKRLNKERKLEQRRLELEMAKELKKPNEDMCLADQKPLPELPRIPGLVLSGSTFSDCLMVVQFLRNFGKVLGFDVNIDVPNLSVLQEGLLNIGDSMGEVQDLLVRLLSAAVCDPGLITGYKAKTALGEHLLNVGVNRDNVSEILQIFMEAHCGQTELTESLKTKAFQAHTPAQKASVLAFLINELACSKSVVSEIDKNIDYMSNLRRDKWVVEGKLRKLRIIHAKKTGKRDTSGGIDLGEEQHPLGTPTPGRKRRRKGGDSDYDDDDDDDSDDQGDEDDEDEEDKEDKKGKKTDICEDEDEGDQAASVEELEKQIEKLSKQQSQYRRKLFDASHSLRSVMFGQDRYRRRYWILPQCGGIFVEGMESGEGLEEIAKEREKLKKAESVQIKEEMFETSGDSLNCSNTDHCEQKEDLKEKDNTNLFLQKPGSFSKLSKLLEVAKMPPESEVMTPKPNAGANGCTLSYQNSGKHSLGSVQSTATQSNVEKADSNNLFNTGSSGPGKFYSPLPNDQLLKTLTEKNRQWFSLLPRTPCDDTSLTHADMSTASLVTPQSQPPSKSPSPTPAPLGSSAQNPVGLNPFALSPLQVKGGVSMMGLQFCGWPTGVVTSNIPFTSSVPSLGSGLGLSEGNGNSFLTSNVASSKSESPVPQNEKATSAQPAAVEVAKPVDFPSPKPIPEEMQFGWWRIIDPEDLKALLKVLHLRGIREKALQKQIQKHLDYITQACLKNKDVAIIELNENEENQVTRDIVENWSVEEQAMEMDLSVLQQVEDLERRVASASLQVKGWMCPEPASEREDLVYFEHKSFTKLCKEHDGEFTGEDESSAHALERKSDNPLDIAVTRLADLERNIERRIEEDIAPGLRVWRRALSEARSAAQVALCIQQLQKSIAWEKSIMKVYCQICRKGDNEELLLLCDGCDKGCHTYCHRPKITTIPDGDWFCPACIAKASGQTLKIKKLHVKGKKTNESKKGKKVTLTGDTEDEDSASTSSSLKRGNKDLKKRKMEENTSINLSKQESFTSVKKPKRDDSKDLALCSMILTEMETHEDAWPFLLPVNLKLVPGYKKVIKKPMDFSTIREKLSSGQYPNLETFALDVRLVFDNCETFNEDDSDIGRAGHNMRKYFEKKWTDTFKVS
SMILES,"activity change, negative = inhibition",Potency
COc1cc(C)cc(CN2CCC(Cc3ccccc3)CC2)c1O,-25.9% (inactive),–
Cc1cccc(-n2ncc(C(=O)N3CCN(c4ccc(Cl)cc4)CC3)c2C2CCN(C(=O)OC(C)(C)C)CC2)c1,-17.4% [at 57.1 µM] (inactive),–
CN(C)c1ccc(/C=C/C(=O)c2ccc(C(C)(C)C)cc2)cc1[N+](=O)[O-],–,8.91 µM (active)
COc1ccc(-n2c(=O)c3c(c4cc(OC)ccc4n3C)n(Cc3cccc(C)c3)c2=O)cc1,-4.31% (inactive),–
CC1(C)CC(=O)C(N=Nc2ccc(S(=O)(=O)N3CCCCCC3)cc2)=C(O)C1,-3.64% (inactive),–
CC(C)Cc1nnc(NC(=O)CCc2ccccc2)s1,-3.69% (inactive),–
COc1ccc(Cc2nc3ccc(C(=O)NCc4ccccc4C)cc3o2)cc1,0.109% (inactive),–
Cc1sc2nc(CSCC(=O)Nc3c(Cl)cccc3Cl)[nH]c(=O)c2c1C,9.3% (inactive),–
Cc1ccc(NC(=O)COC(=O)CCc2nc3ccccc3n2-c2ccccc2)c(C)c1,-4.05% (inactive),–
O=C(O)c1ccc2c(c1)N(Cc1ccc(F)cc1)C(=O)c1ccccc1S2=O (stereo not given),4.07% (inactive),–
Cc1ccc(C)c(CN2C(=O)c3ccccc3S(=O)c3ccc(C(=O)N4CCOCC4)cc32)c1 (stereo not given),-12.7% (inactive),–
CC(=O)c1sc(NC(=O)C2=NN(c3ccccc3)C(=O)CC2)nc1C,–,70.8 µM (active)
CC(=O)Nc1cccc(NC(=O)CSc2cn(CC(=O)N3CCCC3)c3ccccc23)c1,-15.1% (inactive),–
COc1ccc(CCNC(=O)Cc2ccc(C)cc2)cc1OC,–,79.4 µM (active)
COc1ccc2c3c(c(=O)oc2c1OCC(=O)C(C)(C)C)CCCC3,–,79.4 µM (active)
CSc1nc(-c2ccccc2Cl)nc2c1Cc1c(CO)cnc(C)c1O2,-8.33% (inactive),–
Nc1cc(N)nc(SCc2ccc(Cl)cc2)n1,-2.43% (inactive),–
CC(C)c1ccc(OCC(=O)N(Cc2ccc(N(C)C)cc2)C2CCS(=O)(=O)C2)cc1 (stereo not given),–,28.2 µM (active)
Cc1cccc(C)c1Nc1c(-c2ccccc2O)nc2ncccn12,-2.78% (inactive),–
COc1ccc(N2CCN(C3CCCCC3NS(=O)(=O)c3ccccc3)CC2)cc1 (stereo not given),–,17.8 µM (active)
Cc1nn(CC(=O)NCCc2ccccc2)c(=O)c2c1sc1ccccc12,-18.3% (inactive),–
Cc1c(C)n(Cc2ccc(Cl)cc2)c2ccc(C(=O)N3CCN(c4ccccc4F)CC3)cc12,-36.9% (inactive),–
COc1cccc(/C=C2\SC(=N)N(c3ccc(F)cc3)C2=O)c1,-26.3% (inactive),–
COc1ccccc1OCCCn1c(-c2ccc(Cl)cc2)nc2ccccc2c1=O,3.81% (inactive),–
OCc1cnc(SCc2ccc(F)cc2)n1Cc1ccc(F)cc1,1.23% (inactive),–

SMILES,"activity change, negative = inhibition",Potency
COc1ccccc1OCC(O)CN1CCOCC1 (stereo not given),-19.8% (inactive),–
COc1ccc2nc(SCc3ccccc3)nc(C)c2c1,199% (inactive),–
CCC1=NN2C(=N)/C(=C/c3cc(C)n(-c4ccccc4)c3C)C(=O)N=C2S1,-9.65% (inactive),–
C/C(=C\C(=O)c1cccnc1)Nc1ccc(C)c(C)c1,–,50.1 µM (active)
CC(=O)Nc1cccc(-c2csc(Nc3cccc(C)n3)n2)c1,-4.54% (inactive),–
Cc1ccc(NC(=O)c2cccs2)cc1S(=O)(=O)N(C)C,9.52% (inactive),–
Cc1ccc(Cn2c(CCCNC(=O)C3CCCCC3)nc3ccccc32)cc1,-12.3% (inactive),–
COc1ccc(OC)c(-c2csc(-c3c(N)c(C(=O)c4ccccc4)n4ccccc34)n2)c1,-0.518% (inactive),–
COc1cccc2cc(-c3nc(Cl)c4c5c(sc4n3)CC(C)CC5)c(=O)oc12 (stereo not given),6.24% (inactive),–
CC1CC(=S)Nc2ccccc2N1Cc1ccccc1 (stereo not given),–,39.8 µM (active)
COc1ccc(N2CCC(CNC(=S)Nc3c(C)cccc3C)C2)cc1 (stereo not given),–,39.8 µM (active)
CCN(CC)C(=O)N(CC)Cc1ccccc1,8.44% (inactive),–
O=[N+]([O-])c1ccccc1OCCCCN1CCCCC1,5.81% (inactive),–
Cc1cccc(N=Nc2c(O)[nH]c3ccc(F)cc23)c1,-13.2% (inactive),–
Cc1ccccc1-n1c(SCC(=O)Nc2cccc3ccccc23)nc(O)cc1=O,-38.7% (inactive),–
CC(C)(C)OC(=O)N1CCC(c2c(C(=O)N3CCc4ccccc4C3)cnn2-c2ccc(F)cc2)CC1,4.44% [at 57.1 µM] (inactive),–
Cc1ccc(OCCCC(=O)Nc2ccc(N3CCOCC3)cc2)cc1,-34.6% (inactive),–
Cc1ccc(Cl)cc1N1CCN(C(=O)CN2C(=O)COc3ccc(S(=O)(=O)N4CCOCC4)cc32)CC1,4.23% (inactive),–
COc1ccc(CCNC(=O)Cn2c(=O)cc(C(F)(F)F)c3c(C)nn(C)c32)c(OC)c1,2.29% (inactive),–
CCC(C(=O)Nc1cc(OC)ccc1OC)n1c(=O)c(C(F)(F)F)nc2ccccc21 (stereo not given),-1.26% (inactive),–
Cc1cccc(C2CC(=O)Oc3c2c(=O)n(C)c2ccccc32)c1 (stereo not given),-12.8% (inactive),–
COc1cccc(C(=O)NNS(=O)(=O)c2ccc(F)cc2)c1,8.36% [at 0.457 µM] (inactive),–
COc1ccc(-c2nc(CN3CCC(C(=O)NCCN(CC(C)C)CC(C)C)CC3)c(C)o2)cc1OC,-14.9% (inactive),–
Cc1cc(C(=O)N/N=C/c2ccccn2)c2ccccc2n1,13% (inactive),–
Cc1c(C(=O)NCc2ccccc2Br)oc2ccc3c(c12)C(=O)CC(C)(C)O3,-5.06% (inactive),–
